According to PubChem BioAssay AID434973 (Sanford-Burnham Center for Chemical Genomics, 2010):
The whole screen tested about 330,000 compounds, of which about 4,900 (1.5%) were called active.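 The calls were made as follows: active = inhibition above about 50% at the single test dose (limit read from the data); inactive = the rest.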 The sample as a whole holds a higher share of actives than the screen did. Non-standard residues stand in square brackets, D forms with d. Residues, ends and D or L forms follow the SMILES beside them. ξ: configuration not given here. *: point of attachment. Cbz = O=C(OCc1ccccc1)*; ξL = CC(C)CC(N)C(=O)O; ξP = O=C(O)C1CCCN1

target: Sentrin-specific protease 7 (Homo sapiens) (UniProt Q9BQF6); assay: SENP7 protease inhibitors, primary screen, biochemical, luminescence, uHTS (AID 434973); details: recombinant SENP7, Z-RLRGG-aminoluciferin luminescence, 40 min; at 5 µM; hits give high values;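 also: plate controls were DMSO with enzyme for no effect and no enzyme buffer wells for full effect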

SMILES	inhibition
NC(=O)Cc1nc2scc(-c3ccc(Cl)cc3)c2c(=O)[nH]1	-2.34% (inactive)
O=c1ccnc(Nc2ccc(Cl)cc2)[nH]1	3.66% (inactive)
Cc1[nH]n(-c2ccc([N+](=O)[O-])cc2)c(=O)c1C=NCCN1CCN(C(=O)c2ccccc2F)CC1	82.4% (active)
O=C(CN1CCOC1=O)N1CCCC(Nc2ccc(F)c(F)c2)C1 (centres undefined)	1.33% (inactive)
CCn1cc(C(=O)N[C@@H](C)C(=O)NCCO)c(=O)c2cc3c(cc21)OCO3	-6.11% (inactive)
CCCCCCc1cc2cc(-c3nnc(-c4ccccc4)o3)c(=O)oc2cc1O	-10.4% (inactive)
O=C(Nc1ccccc1)c1ccc2nsnc2c1	35.8% (inactive)
COC(=O)CN1C(=O)[C@H]2[C@@H](/C=C/c3ccccc3)N3C(=O)CN(CC4CC4)C(=O)[C@@]3(Cc3ccccc3)[C@H]2C1=O	-16.2% (inactive)
CC(=O)Nc1ccc(NC(=O)CSc2nnc(COc3ccccc3C)n2CC2CCCO2)cc1 (centres undefined)	5.76% (inactive)
O=C(Cn1cnc2ccccc2c1=O)NNC(=O)c1ccccc1F	-11% (inactive)
COc1ccc([N+](=O)[O-])cc1N(CC(O)CN(CC(C)C)CC(C)C)S(=O)(=O)c1ccc(C)cc1 (centres undefined)	3.08% (inactive)
Cc1ccc(N/C=C/C(=O)c2ccccc2)cc1C	91.8% (active)
Cc1ccc(NC(=O)NC(=O)c2ccccc2)cc1F	23.1% (inactive)
O=C(Nc1ccc(NC(=O)c2cccs2)cc1)c1ccc2ccccc2c1	-6.64% (inactive)
CCc1ccccc1OCC(=O)Nc1ccc(C)c(S(=O)(=O)N2CCCCCC2)c1	1.37% (inactive)
C=CCN(c1ccc(C(=O)Nc2cc(C)cc(C)c2)cc1)S(C)(=O)=O	6.36% (inactive)
CCn1nccc1C(=O)Nc1ccc(S(=O)(=O)NC23CC4CC(CC(C4)C2)C3)cc1	-4.42% (inactive)
CC(=O)Oc1ccc2c(=O)oc(-c3ccc([N+](=O)[O-])cc3)nc2c1	97.5% (active)
COc1ccc(-c2cc3ccc(OCc4nn[nH]n4)cc3oc2=O)cc1	51% (active)
O=C(CCC(=O)c1cccs1)Nc1nc2ccccc2s1	1.54% (inactive)
CCc1nnc(NC(=O)CSCc2cc(=O)n3cc(C)sc3n2)s1	-0.123% (inactive)
O=C(COC(=O)c1ccc2c(c1)OCCO2)NCc1ccccc1Cl	-9.15% (inactive)
COc1ccc(-c2cn3ccsc3n2)cc1	58.5% (active)
O=C(Oc1ccc(C(=S)N2CCOCC2)cc1)c1ccc(F)cc1	2.03% (inactive)

SMILES	inhibition
COc1cc2c(cc1OC)C(C)N(S(=O)(=O)c1cnc(Cl)c(Cl)c1)CC2 (centres undefined)	7.13% (inactive)
O=C(Nc1ccncc1)c1cc2ccccc2o1	60.6% (active)
CN(C)c1nnnn1-c1ccc(Cl)cc1	-4.93% (inactive)
COC(=O)c1ccc(/C=C/c2c(-c3ccc(OC)cc3)sc3ccccc23)cc1	3.42% (inactive)
CCC1(CC)NC(=O)N(Cc2nc3ccccc3s2)C1=O	-4.41% (inactive)
Cc1ccc(NC(=O)c2cccc(S(=O)(=O)N3CCCc4ccccc43)c2)nc1	5.31% (inactive)
CCc1noc(C)c1C(=O)Nc1nc(-c2ccccc2)cs1	0.582% (inactive)
O=C(N/N=C/c1ccc(OC(=O)c2ccccc2Cl)cc1)c1ccc(O)cc1	4.1% (inactive)
O=C(Nc1ccn(Cc2ccccc2F)n1)c1ccc(COc2ccc(Cl)cc2Cl)o1	-4.47% (inactive)
Cc1c(Cl)cccc1NC(=O)NCCCN1CCCC1=O	-2.59% (inactive)
CC12C(=O)N(c3ccccc3)C(=O)C1C(c1ccccc1)N1CCCN12 (centres undefined)	-4.08% (inactive)
Clc1ccc2nc(CSc3ccccc3)cn2c1	66.1% (active)
O=C(CSc1nncn1-c1cccnc1)N1CCOCC1	5.85% (inactive)
O=C1/C(=C/c2cccs2)CCC1C1CCCC1 (centres undefined)	70% (active)
Cc1cccc(OCC(=O)Nc2ccc(NC(=O)c3ccco3)c(C)c2)c1	7.42% (inactive)
Cc1ccc(/C=N/NC(=O)c2cc3ccccc3cc2O)o1	19% (inactive)
O=C(CSc1nnnn1-c1ccc(O)cc1)N1N=C(c2ccc3ccccc3c2)CC1c1ccccc1 (centres undefined)	2.06% (inactive)
N/C(=N\OC(=O)N1c2ccccc2Sc2ccccc21)c1ccc(Br)cc1	-8.09% (inactive)
COC(=O)c1sc(NC(=O)c2ccc(OC)cc2OC)nc1C	101% (active)
CCCCc1cc(=O)oc2cc(C)cc(OCc3nn[nH]n3)c12	1.78% (inactive)
CC(C)C(=O)Nc1ccc(C(=O)NNC(=O)c2cccs2)cc1	-0.683% (inactive)
COc1cccc(/C=N\Nc2nncc(-c3ccccc3)n2)c1	24.7% (inactive)
Cc1c(Br)c([N+](=O)[O-])nn1CC(=O)N1CCN(Cc2ccccc2)CC1	-3.11% (inactive)
COc1cc(NC(=O)c2cc([N+](=O)[O-])ccc2Br)ccc1NC(=O)c1ccco1	-5.49% (inactive)

SMILES	inhibition
COc1cc(/C=C2\Oc3ccc(C#Cc4ccc(O)cc4)cc3C2=O)cc(OC)c1	-7.29% (inactive)
CC(C)CC(NC(=O)C1CCCN1C(=O)[C@@H](C)NC(=O)OCc1ccccc1)C(=O)NCC(N)=O (some centres undefined) (Cbz-[dA][ξP][ξL]G-NH2)	8.74% (inactive)
COC(=O)c1nn(-c2cccc(Cl)c2)ccc1=O	3.97% (inactive)
CCNc1nc(N)nc(Oc2ccc(OCC)nn2)n1	73.1% (active)
Brc1ccc2nc(N3CCCC3)sc2c1	93.4% (active)
CC(NC(=O)COC(=O)c1ccc2ccccc2n1)c1ccccc1 (centres undefined)	-1.7% (inactive)
CC(=NCc1ccco1)c1c(C(F)(F)F)[nH]n(-c2nc3ccccc3s2)c1=O	98.9% (active)
Cc1ccc(CN2CCN(c3ncccn3)CC2)c(C)c1	-3.53% (inactive)
COc1cccc(C(=O)Nc2nnc(S(=O)(=O)N(C)c3ccccc3)s2)c1	2.47% (inactive)
COc1cc(SC)ccc1C(=O)Nc1cc(C)ccn1	60.6% (active)
Clc1ccc(Nc2nc(-c3cccs3)cs2)nc1	11% (inactive)
CCn1ccnc1CN(C)C(=O)c1cc(COc2ccc(Cl)cc2OC)on1	5.22% (inactive)
CCOC(=O)N1CCN(C(=O)COc2ccc3oc4c(c3c2)CCCC4)CC1	-3.39% (inactive)
c1ccc2sc(NN=C3CCCC3)nc2c1	82.2% (active)
O=[N+]([O-])c1ccc2oc(-c3cccc(O)c3)nc2c1	87.7% (active)
N#C/C=C/N1CCN(Cc2ccc3c(c2)OCO3)CC1	-6.74% (inactive)
CC(NC(=O)Nc1cccc([N+](=O)[O-])c1)c1ccc2c(c1)OCO2 (centres undefined)	3.89% (inactive)
NCCCC[C@@H]1NC(=O)[C@H](CCC(=O)O)NC(=O)c2cc([N+](=O)[O-])cc(I)c2NCC[C@@H](C(N)=O)NC1=O	0.545% (inactive)
CCC(C)C(NC(=O)C1CCC(=O)N1C(=O)OCc1ccccc1)C(=O)NC(C(=O)N1CCCC1C(N)=O)C(C)CC (centres undefined)	-7.38% (inactive)
COc1ccc(N2CCN(C(=O)c3ccc4c(Cl)c5c(nc4c3)CCCC5)CC2)cc1	-4.91% (inactive)
Cc1ccccc1Nc1c([N+](=O)[O-])ccc2nonc12	-0.26% (inactive)
CCCCCc1ccc(-c2cn(Cc3ccc4ccccc4c3)nn2)cc1	-7.9% (inactive)
COc1ccccc1-c1nnc(NC(=O)c2ccc3ncsc3c2)o1	4.87% (inactive)
O=C(NCC1CCCO1)c1cc2c(s1)CCCC2 (centres undefined)	7.59% (inactive)

SMILES	inhibition
Cc1cc(C)cc(NC(=O)N2CCCCCCC2)c1	0.706% (inactive)
COc1ccc(/C=C2/S/C(=N/N=C3\CC4CCC3(C)C4(C)C)NC2=O)cc1 (centres undefined)	-4.16% (inactive)
CC(C)c1ccc(C2C(C#N)=C(N)Oc3c2oc(CO)cc3=O)cc1 (centres undefined)	3.37% (inactive)
COc1ccc(C(=O)/C=C/Nc2ccccn2)cc1	99.2% (active)
N/C(=N\OC(=O)CC1CCCCC1)c1ccccc1	21.8% (inactive)
CCc1ccc(C(=O)COC(=O)c2ccco2)cc1	68.9% (active)
Cc1ncc(CO)c(/C=N/NC(=O)c2cccc(S(=O)(=O)N3CCCC3)c2)c1O	-7.56% (inactive)
Cc1[nH]n(C)c(=O)c1N=Nc1ccc(S(C)(=O)=O)cc1	0% (inactive)
N/C(=N\OC(=O)CCC1CCCCC1)c1ccccn1	82% (active)
Cc1[nH]n(-c2ccccc2)c(=O)c1N=Nc1ccccc1C(=O)N1CCCCC1	0.644% (inactive)
Cc1cccc(C)c1NC(=O)CNC(=O)c1ccc2c(c1)OCCO2	-14.1% (inactive)
COC(=O)Cc1ccc(OC(=O)C2CCN(S(=O)(=O)c3ccc(OC)c(OC)c3)CC2)cc1	-4.03% (inactive)
COc1ccc(CN2CCOC2=O)cc1OC	0.943% (inactive)
COc1ccc(OCC(=O)Nc2ccc(NC(=O)c3ccco3)c(C)c2)cc1	-4.14% (inactive)
Cc1noc(C)c1COC(=O)COc1ccc(-c2ccccc2)cc1	6.3% (inactive)
O=C(Nc1ccc(Cl)cc1)/C(=C1\CCCN1)[N+](=O)[O-]	16.3% (inactive)
O=C(c1cc(COc2c(F)cccc2F)on1)N1CCSCC1	0.456% (inactive)
CCOC(=O)c1cnc2sccn2c1=O	0.0796% (inactive)
CC(=O)Nc1ccc(/C=C/C(=O)c2ccccc2)cc1	-13.6% (inactive)
CCCc1cc(=O)oc2c(C)c(OCC(=O)NCc3ccccn3)ccc12	12.3% (inactive)
CCOc1cc(/C=C/c2nc3ccccc3c(=O)[nH]2)cc(Br)c1OC	-1.26% (inactive)
COc1ccccc1-c1nc(C(F)(F)F)c(OC)o1	-6.4% (inactive)
